Among all 63,000 compounds or so, about 1,100 (1.7%) were called active. The sample as a whole holds a higher share of actives than the screen did. Entries with a potency or affinity are not part of this list. A number with no mark means an inactive call.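 How the source made its calls: active means compounds whose percent cytotoxicity in the single-dose primary screen, scaled between solvent and toxic-drug controls, exceeds 50; inactive means the rest.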
Experiment: viability loss of HPDE-C7K cells – cell-based, fluorescence, HTS, primary screen (AID 431);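 further: 0% = DMSO solvent wells and 100% = doxorubicin-treated wells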
Conditions: HPDE-C7K KRASV12 cells, Alamar Blue viability, 48 h; at 10 µM; stronger effect = higher value
For `COC(=O)C(NC(=O)c1ccccc1)=C(C)C`, the cytotoxicity was -16.9%. Molecule `O=C(CC1SCCNC1=O)Nc1cc(Cl)cc(Cl)c1` (centres undefined) has a cytotoxicity of -5.4%. In the case of `CCNc1nc(Oc2ccc(=O)n(-c3ccccc3)n2)nc(N2CCOCC2)n1`, the cytotoxicity is reported as 4.3%. Molecule `COc1ccc(C2NC(=O)NC(C)=C2C(=O)Nc2cc(C)ccc2C)cc1OC` (centres undefined) has a cytotoxicity of 1.2%. In the case of `O=C1CNC(=O)/C1=C\N1CCCCC1`, the cytotoxicity is reported as -3.5%. For `CC(C)(C)NC(=O)CSc1nsc(SCC(=O)NC(C)(C)C)c1C#N`, the cytotoxicity was 11.8%. For `COc1cc2c(C#N)c(N3CCN(c4ccccc4OC)CC3)nc(N)c2c(N)n1`, the cytotoxicity was 57.2% (active). `O=C(c1ccccc1)c1coc2ccc(O)c(Cl)c12` gave a cytotoxicity of -15%. `CCn1c(SCC(=O)c2cc(OC)ccc2OC)nc2c1c(=O)n(C)c(=O)n2C` gave a cytotoxicity of -4.8%. In the case of `CCCCC(=O)O[C@]1(C(=O)CO)CC[C@H]2[C@@H]3CCC4=CC(=O)CC[C@]4(C)[C@H]3[C@@H](O)C[C@@]21C`, the cytotoxicity is reported as -3.2%. For `O=C(Nc1ccccc1C(=O)N1CCN(Cc2ccccc2)CC1)c1ccccn1`, the cytotoxicity was 8.7%. Molecule `COC(=O)c1ccc(NC(=O)c2sc3nc(-c4ccccc4)cn3c2C)cc1` has a cytotoxicity of -6.6%. `Cc1cccc2sc(NC(=O)CN(C)S(=O)(=O)c3cccs3)nc12` gave a cytotoxicity of 28.8%. For `CCC(C)Sc1nnc(Cc2cc(=O)[nH]c(=O)[nH]2)n1-c1ccc(F)cc1` (centres undefined), the cytotoxicity was -12.7%. `O=C(OCN1C(=O)c2ccccc2C1=O)c1ccccc1` gave a cytotoxicity of 2.9%. With `COc1ccc(C(=O)OCCN2C(=O)c3ccccc3C2=O)cc1` the cytotoxicity was 1.1%. `O=C1c2ccccc2C(O)N1Cc1ccco1` (centres undefined) gave a cytotoxicity of -9%. Molecule `CC1Cn2c(nnc2-c2cccc(N)c2)S1` (centres undefined) has a cytotoxicity of -6.4%. In the case of `CCCOc1ccc(N2C(=O)C3ON(c4ccccc4)C(c4ccc(O)c(OC)c4)C3C2=O)cc1` (centres undefined), the cytotoxicity is reported as 81.7% (active). In the case of `CCSc1nnc(NC(=O)C(Cc2ccccc2)n2cccc2)s1` (centres undefined), the cytotoxicity is reported as -0.8%. For `COC(=O)c1sccc1NC(=O)c1ccc(Cl)s1`, the cytotoxicity was 1.5%. `Cc1cc(-c2ccco2)n2c(nc3ccccc32)c1C#N` gave a cytotoxicity of 18.2%. `CCOC(=O)c1sc(NC(=O)c2ccco2)nc1-c1ccccc1` showed a cytotoxicity of -7.2%. For `COc1cccc(-c2nnn(CC(=O)NC3CCCC3)n2)c1OC`, the cytotoxicity was 3.1%. With `Cn1c(-c2ccc3c(c2)OCO3)cnc1NCc1ccccc1` the cytotoxicity was -4.5%. For `COc1ccc(C2c3c(-c4ccccc4O)n[nH]c3C(=O)N2CCc2ccc(OC)c(OC)c2)cc1` (centres undefined), the cytotoxicity was 51.4% (active). In the case of `CCOC(=O)c1sc(NCCNc2nc(C)c(C(=O)OCC)s2)nc1C`, the cytotoxicity is reported as 1%. `Cc1ccc(CN2CC34C=CC(O3)C(C(=O)NCc3ccc5c(c3)OCO5)C4C2=O)cc1` (centres undefined) gave a cytotoxicity of -15.5%. Molecule `CCOC(=O)c1ccccc1NC(=O)c1ccccc1SC` has a cytotoxicity of 21.6%. In the case of `COC(=O)C1=C(C)NC2=C(C(=O)c3ccccc32)C1c1ccc(-c2ccc(C(=O)O)cc2)o1` (centres undefined), the cytotoxicity is reported as 62.8% (active). With `COCc1nnc(NC(=O)c2ccc(S(=O)(=O)N(C)c3ccccc3)cc2)o1` the cytotoxicity was 36.3%. Work on `CC1Cc2cc(C3(O)C(=O)c4ccccc4C3=O)ccc2N1` (centres undefined) yielded a cytotoxicity of -0.9%. `CCOC(=O)C1=C(c2ccccc2)NC(SCC(=O)Nc2ccccc2C)=C(C#N)C1c1ccco1` (centres undefined) showed a cytotoxicity of 39%. With `CCOC(=O)c1sc(Nc2nc3c(OC)cccc3s2)nc1C` the cytotoxicity was 79.9% (active). `COCCNC(=O)c1ccccc1-c1ccccc1C(=O)O` gave a cytotoxicity of 7.4%. `O=S(=O)(Nc1ccc2c(c1)nc1n2CCN(Cc2ccccc2)C1)c1ccccc1` gave a cytotoxicity of 0.8%. For `CCC1(C)Cc2c(sc3c2c(=O)n(C)c2nnc(SCc4ccccc4)n32)CO1` (centres undefined), the cytotoxicity was 3.4%. With `COc1ccccc1-c1nnc(NC(=O)c2ccc(S(=O)(=O)N(C)Cc3ccccc3)cc2)o1` the cytotoxicity was 64.9% (active). For `CC(C)(O)c1cc(=O)sc2nc3ccccc3n12`, the cytotoxicity was -10.2%. In the case of `Oc1ccc2c(c1)oc1cc(O)ccc12`, the cytotoxicity is reported as 57% (active). `O=C(Cn1c(CN2CCCCC2)nc2ccccc2c1=O)NCc1ccco1` gave a cytotoxicity of -21.9%. With `COc1ccc(CN(C(=O)CSc2nnc(-c3ccccc3F)o2)c2ccc(F)cc2)cc1` the cytotoxicity was 16.8%. `CCn1c(Cc2ccc(OC)cc2)nnc1SCC(=O)Nc1nc2ccccc2s1` showed a cytotoxicity of -6.3%. `Cc1ccc(C(=O)CSC2=C(C#N)C(c3ccco3)C3=C(CC(C)(C)CC3=O)N2)cc1` (centres undefined) showed a cytotoxicity of 18.2%. Molecule `CSC1=C(C#N)C(c2ccc(Cl)cc2)C2=C(CC(C)(C)CC2=O)N1` (centres undefined) has a cytotoxicity of 2.7%. Work on `CCOC(=O)C1CCCN(c2nc3ccccc3nc2C(C#N)C(=O)OC(C)COC)C1` (centres undefined) yielded a cytotoxicity of 31.8%. With `CCc1ccc2c(c1)C(C)=CC(C)(C)N2` the cytotoxicity was -4.3%. With `COc1cccc(C2=CC(c3ccc(OC)c(OC)c3OC)n3nnnc3N2)c1` (centres undefined) the cytotoxicity was -4.5%. `CCN(CC(=O)NCc1cccs1)S(=O)(=O)c1cccc(C(C)=O)c1` gave a cytotoxicity of -12.5%. `O=c1[nH]c2cc3c(cc2cc1CN(CCc1ccccc1)Cc1nnnn1C1CCCC1)OCCO3` showed a cytotoxicity of -11.1%. Work on `O=S(=O)(Nc1cccc(-c2cn3ccsc3n2)c1)c1ccc(F)cc1` yielded a cytotoxicity of 42.2%. `Cc1ccc(Cn2c(CN3CC(C)OC(C)C3)nc3c2c(=O)n(C)c(=O)n3C)cc1` (centres undefined) showed a cytotoxicity of -6.7%. For `Cc1cc2nc(NC3=NCN(Cc4cccnc4)CN3)nc(C)c2cc1C`, the cytotoxicity was 53.3% (active). For `CC(C)(C)c1ccc(C(=O)N2CCC(C(=O)NCC3CCCO3)CC2)cc1` (centres undefined), the cytotoxicity was -1.9%. For `C/C=C/Cn1c(SCc2ccccc2)nc2c1c(=O)[nH]c(=O)n2C`, the cytotoxicity was 1.2%. For `Cc1nnc(SCC(=O)n2c3c(c4ccccc42)CCCC3)s1`, the cytotoxicity was 6.2%. With `C=CCNc1ncnc2c1ncn2C1OC(CO)C(O)C1O` (centres undefined) the cytotoxicity was 53.6% (active). With `O=C(Nc1ccccc1N1CCN(C(=O)c2ccc(Cl)cc2)CC1)c1cc2ccccc2o1` the cytotoxicity was 13.1%. In the case of `COc1cccc(OC)c1-c1nn2c(-c3cc(-c4ccccc4)n[nH]3)nnc2s1`, the cytotoxicity is reported as 58.4% (active). `Cc1ccccc1-n1c(C)nnc1SCC(=O)N1CC(=O)Nc2ccccc21` showed a cytotoxicity of -8.9%. In the case of `Cc1nc(N2CCN(C(=O)c3ccco3)CC2)c2c3c(sc2n1)CCC3`, the cytotoxicity is reported as 2.2%. `COc1ccc(C2C3=C(Nc4ncnn42)c2ccccc2CCC3)cc1` (centres undefined) showed a cytotoxicity of -11.9%. For `Cc1nn(C)cc1/C=N/O`, the cytotoxicity was -2%. `COc1ccccc1NC(=O)c1ccc(-c2ccccc2F)o1` gave a cytotoxicity of -9%. With `Cn1c(C(=O)N2CCN(c3ncccn3)CC2)cc2c(=O)n(C)c3ccccc3c21` the cytotoxicity was 17.4%. `CCCCOc1cccc(C(=O)N(Cc2ccco2)C2CCS(=O)(=O)C2)c1` (centres undefined) showed a cytotoxicity of -19.4%. `Cc1cc(C)c2nc(SCC#N)cc(C)c2c1` showed a cytotoxicity of 15.7%. With `CC[C@]1(O)C[C@@H]2CN(CCc3c([nH]c4ccccc34)[C@@](C(=O)OC)(c3cc4c(cc3OC)N(C)[C@H]3[C@@](O)(C(=O)OC)[C@H](OC(C)=O)[C@]5(CC)C=CCN6CC[C@]43[C@@H]65)C2)C1` the cytotoxicity was 74.9% (active). With `CC(=NCc1ccccc1)C1=C(O)COC1=O` the cytotoxicity was -6%. `CCOC(=O)c1sc(NC(=O)c2ccc(CC)s2)nc1C` showed a cytotoxicity of 4.6%. Work on `O=S1(=O)C=C(SCCN2CCCCC2)c2ccccc21` yielded a cytotoxicity of 6.2%. `CCCn1c(NC(=O)c2ccc(C)cc2)nc2ccccc21` gave a cytotoxicity of -46.1%. With `COc1cccc(N(CC(=O)Nc2ccccc2C)S(C)(=O)=O)c1` the cytotoxicity was 14.1%. Work on `CCOC(=O)c1ccc(NC(=O)CSc2nnc(-c3cccs3)n2CC)cc1` yielded a cytotoxicity of 0.1%. For `O=C1c2ccccc2NC(c2ccco2)N1O` (centres undefined), the cytotoxicity was 9.4%. With `CCOC(=O)c1cc(-c2ccc(/C=N\n3cnnc3)o2)ccc1Cl` the cytotoxicity was -11%. `CC(=O)NC1CSCC1OC(C)=O` (centres undefined) gave a cytotoxicity of -14.9%. With `CCOC(=O)c1c(CN2CCCCC2)n(C)c2cc(Br)c(OC)cc12` the cytotoxicity was 16.9%. `CN1CCN(C(=O)c2ccc3ccccc3c2)CC1` gave a cytotoxicity of -8.1%. For `CCCNS(=O)(=O)c1ccc(CCC(=O)N2CCOCC2)cc1`, the cytotoxicity was 3.7%. `COc1ccc(CC(=O)N2CCNC2=O)cc1` showed a cytotoxicity of -17.1%. `COc1ccc(-n2cnnc2SCC(=O)N(C)C2CCS(=O)(=O)C2)cc1` (centres undefined) gave a cytotoxicity of 3.5%. In the case of `O=C(Nc1ncnc2sc3c(c12)CCC3)c1ccco1`, the cytotoxicity is reported as 10.7%. Molecule `O=C(Nc1ccccc1C(=O)N1CCCCCC1)c1cccc(S(=O)(=O)N2CCOCC2)c1` has a cytotoxicity of 6.4%. With `CCC(C)NC(=O)c1c(N)n(/N=C/c2cccnc2)c2nc3ccccc3nc12` (centres undefined) the cytotoxicity was 51.8% (active). Work on `CCOC(=O)Cc1csc(NC(=O)CSc2nnc(-c3ccc(C)cc3)o2)n1` yielded a cytotoxicity of -11.9%. For `COc1ccccc1C(=O)N1CCN(c2cccc(C(F)(F)F)c2)CC1`, the cytotoxicity was 62.5% (active). For `O=C(Nc1ccc(CN2CCCCC2)cc1)c1ccc(Br)o1`, the cytotoxicity was -24.8%. `COc1ccc(N2CCN(CC(=O)Nc3nc4c(s3)CC(C)CC4)CC2)cc1` (centres undefined) gave a cytotoxicity of 32.4%. Work on `N#Cc1cccc2cnccc12` yielded a cytotoxicity of -3.3%. For `O=C(NCC1CCCO1)c1csc2c1CCCCC2` (centres undefined), the cytotoxicity was -11.1%. With `Cc1cc(C)c2nc(SCC(=O)N3CCCCC3)c(C#N)cc2c1` the cytotoxicity was 2.7%. `N#CCCCSc1nnc(-c2ccc(Cl)cc2)n1-c1ccccc1` gave a cytotoxicity of -16.4%. `CN1C(=O)/C(=C2/C=CC=CN2C)OC1=S` gave a cytotoxicity of -24.5%. `O=c1[nH]c(Nc2ccccc2)cc2ccccc12` showed a cytotoxicity of 0.6%. In the case of `CCOC(=O)/C=C(\C)Sc1cc(=O)oc2ccccc12`, the cytotoxicity is reported as 77.6% (active). `COc1ccc(-c2nc(SCC(=O)NCc3ccco3)c(-c3ccccc3)[nH]2)cc1OC` showed a cytotoxicity of -6.7%. With `CCOC(=O)C1CCN(C(=O)CCn2c(=O)[nH]c3ccccc3c2=O)CC1` the cytotoxicity was -4.8%. `COc1ccc(-c2nc(C#N)c(NCCCN3CCOCC3)o2)cc1` gave a cytotoxicity of 0.5%.

From PubChem BioAssay AID431 (Sanford-Burnham Center for Chemical Genomics, 2006)
